Experimental data as given in PubChem BioAssay AID588342 (National Center for Advancing Translational Sciences (NCATS), 2011).
In all, about 360,000 compounds went through this assay and about 25,000 (6.9%) were called active. Where a call stands in place of a potency, no number is given. Roughly 9% stayed inconclusive and do not appear here. The call rests on the fitted dose curve; in most records, active means well fitted inhibition curve with a large enough effect; inconclusive means small, poorly fitted or top-dose-only effect; inactive means flat fitted curve, though single readings scatter. The full list was thinned out, with actives kept by preference.
Further: nearly all actives have a fitted effect of over 55% in size.
Potency means the concentration at half of the fitted maximal effect.

What follows are molecules tested against Luciferin 4-monooxygenase (Photinus pyralis) (UniProt P08659) (assay: qHTS profiling assay for firefly luciferase inhibitor/activator using purifed enzyme and Km concentrations of substrates (counterscreen for miR-21 project)). Conditions: purified FLuc, luminescence inhibition; series mostly up to 57.5 µM.
Sequence of Luciferin 4-monooxygenase (Photinus pyralis) (P08659 whole entry, looked up): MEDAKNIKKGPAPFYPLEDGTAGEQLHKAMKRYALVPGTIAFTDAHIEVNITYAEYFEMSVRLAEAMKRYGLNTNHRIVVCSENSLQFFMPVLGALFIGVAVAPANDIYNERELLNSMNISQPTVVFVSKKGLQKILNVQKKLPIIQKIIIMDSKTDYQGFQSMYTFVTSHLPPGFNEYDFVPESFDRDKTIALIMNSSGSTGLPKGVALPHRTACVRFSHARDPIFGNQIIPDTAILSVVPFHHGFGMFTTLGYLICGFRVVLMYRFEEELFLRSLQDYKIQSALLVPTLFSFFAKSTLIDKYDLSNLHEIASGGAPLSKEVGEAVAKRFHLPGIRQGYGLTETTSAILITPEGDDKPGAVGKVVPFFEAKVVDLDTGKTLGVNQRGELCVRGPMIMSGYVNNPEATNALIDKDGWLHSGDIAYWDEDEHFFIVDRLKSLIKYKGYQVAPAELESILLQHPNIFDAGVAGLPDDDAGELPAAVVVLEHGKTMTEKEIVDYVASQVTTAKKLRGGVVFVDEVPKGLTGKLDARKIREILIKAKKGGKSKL
Outline: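 Biochemical qHTS of compounds, final roughly 60 µM downward over six points, against 10 nM purified firefly luciferase using Km concentrations of substrates (10 uM D-luciferin, 10 uM ATP) in Tris acetate pH 7.5 buffer; luminescence output.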
For `CN1CCN(/N=C2/C(=O)Nc3ccc([N+](=O)[O-])cc32)CC1`, the Potency was “inactive”.
`COc1ccc(-n2nnnc2-c2nc3ccccc3s2)cc1` was tested, and the Potency was 0.601 µM (active).
In the case of `O=C(CSCc1ccc(Cl)cc1)N1CCN(Cc2ccc3c(c2)OCO3)CC1`, the Potency is reported as “inactive”.
With `COc1ccc(-n2ncc3c(N4CCCc5ccccc54)ncnc32)cc1` the Potency was 1.35 µM (active).
`COCCNC(=O)c1cc(-c2cccc(Cl)c2)on1` was tested, and the Potency was “inactive”.
`CCOc1ccc2c(c1)C(c1ccc(C)cc1)=NNC(c1ccc(C)cc1)=N2` was tested, and the Potency was 23.9 µM (active).
`Cc1noc(NS(=O)(=O)c2ccc(NC(=O)C34CCC(CC3)C4)cc2)c1C` was tested, and the Potency was “inactive”.
`Cc1cccc(NS(=O)(=O)c2cc(Cl)ccc2Cl)n1` was tested, and the Potency was “inactive”.
`COc1ccc2c(Cl)c(C(=O)NCc3ccco3)sc2c1` was tested, and the Potency was 10.7 µM (active).
For `COc1ccc(-c2cc3nc(C)c(CCC(=O)NC(C)CCc4ccco4)c(C)n3n2)c(OC)c1` (centres undefined), the Potency was “inactive”.
With `Cc1cccc(NC(=O)c2ccc3nc(C(C)C)oc3c2)c1C` the Potency was “inactive”.
In the case of `O=C(Nc1ccccc1)N1CCC(C(=O)N2CCN(Cc3ccccc3)CC2)CC1`, the Potency is reported as “inactive”.
With `CCCN(CCC)CCNC(=O)Cn1cnc2sc(C)c(S(=O)(=O)N3CCC(C)CC3)c2c1=O` the Potency was “inactive”.
For `CCOc1ccc(CCNC(=O)COC(=O)c2ccc(F)c(S(=O)(=O)N3CCOCC3)c2)cc1OCC`, the Potency was “inactive”.
In the case of `COc1cc(NC(=O)CN(C)S(=O)(=O)c2ccc3nc(C)sc3c2)cc(OC)c1`, the Potency is reported as “inactive”.
For `O=C(c1ccco1)n1nc(-c2ccc(Cl)cc2)nc1NCc1ccccc1`, the Potency was “inactive”.
`O=C(CC1Oc2ccccc2NC1=O)NCc1ccc(F)cc1` (centres undefined) was tested, and the Potency was “inactive”.
`Cc1ccc(O)c(NC(=O)c2cc(-c3ccc(F)cc3)no2)c1` was tested, and the Potency was “inactive”.
`CCCCSc1ncnc2c1sc1nc(N3CCOCC3)c3c(c12)CCCC3` was tested, and the Potency was “inactive”.
For `CC(=O)Nc1ccc(NC(=O)COC(=O)c2ccccc2C(=O)c2ccccc2)cc1`, the Potency was “inactive”.
For `Cc1ccc(-c2nn(-c3ccccc3)cc2/C=N/NC(=O)c2ccc3c(c2)OCO3)cc1`, the Potency was 4.26 µM (active).
With `C/C(=C/c1ccccc1)C(=O)N1CCN(c2ccccc2)CC1` the Potency was “inactive”.
For `CCc1ccc(Oc2coc3cc(O)ccc3c2=O)cc1`, the Potency was 23.9 µM (active).
With `COCCN(C(=O)CCC(=O)Nc1nccs1)C(C(=O)NCCC(C)C)c1ccc(F)cc1` (centres undefined) the Potency was “inactive”.
For `COc1cc(OC)c(/C=N/NC(=O)c2ccc([N+](=O)[O-])cc2)cc1Br`, the Potency was “inactive”.
`COc1cc(CC(=O)Nc2nc(-c3ccc(F)c(F)c3)cs2)cc(OC)c1OC` was tested, and the Potency was “inactive”.
In the case of `CC1CCCN(S(=O)(=O)c2ccc3[nH]c(=O)cc(C(=O)NCCc4ccc(Cl)cc4)c3c2)C1` (centres undefined), the Potency is reported as “inactive”.
In the case of `COc1cccc(NC(=O)CN(C)CC(=O)Nc2ccc3c(c2)CCC3)c1`, the Potency is reported as “inactive”.
For `Cn1c(SCc2nc3ccccc3s2)nnc1-c1ccc2c(c1)OCO2`, the Potency was “inactive”.
`CCOC(=O)c1cccc(NS(=O)(=O)c2cc(-c3cnc(C)o3)ccc2OC)c1` was tested, and the Potency was “inactive”.
In the case of `O=C(NNC(=S)NC(=O)c1cn(-c2ccccc2)nc1-c1ccccc1)c1ccncc1`, the Potency is reported as 13.5 µM (active).
`CC(C)OC(=O)CN1C(=O)C(=O)c2ccccc21` was tested, and the Potency was “inactive”.
For `O=C(COc1ccc(/C=N/NC(=O)c2ccc(O)cc2)cc1)Nc1ccc([N+](=O)[O-])cc1`, the Potency was “inactive”.
`O=C(COC(=O)/C=C/c1cn(-c2ccccc2)nc1-c1cccnc1)Nc1ccc(Cl)cc1Cl` was tested, and the Potency was “inactive”.
In the case of `COCCNC(=O)NC(=O)COC(=O)C1(c2ccc(Cl)cc2)CC1`, the Potency is reported as “inactive”.
`CCOc1cccc(C(=O)Nc2cnn(Cc3ccccc3)c2)c1` was tested, and the Potency was “inactive”.
With `CCOc1ccc(S(=O)(=O)Nc2ccc(C(=O)NCCCN3CCCC3=O)cc2)cc1` the Potency was “inactive”.
In the case of `COc1cccc(OC)c1C(=O)Nc1ccc2c(c1)n(C)c(=O)n2C`, the Potency is reported as “inactive”.
With `Cc1ccc(NC(=O)CSc2nc3c(c(=O)[nH]2)CN(Cc2ccc4c(c2)OCO4)CC3)cc1C` the Potency was “inactive”.
`C#CCOc1ccc(C2CC(=O)Nc3c2c(C)nn3-c2nc(C)cc(C)n2)cc1` (centres undefined) was tested, and the Potency was “inactive”.
For `CC1CCCCN1S(=O)(=O)c1ccc(F)c(C(=O)Nc2ccccc2C(F)(F)F)c1` (centres undefined), the Potency was “inactive”.
In the case of `COc1ccc2ccn(C)c2c1`, the Potency is reported as “inactive”.
In the case of `c1ccc(C2=Nc3cccc4cccc(c34)N2)cc1`, the Potency is reported as 15.1 µM (active).
In the case of `COc1ccc(Cl)cc1NC(=O)CN(C)CC(=O)Nc1ccc2c(c1)OCO2`, the Potency is reported as “inactive”.
With `O=c1c2cc(-c3ccccc3)sc2nc2n1N=C(c1cccs1)CS2` the Potency was 0.601 µM (active).
In the case of `Cc1ccccc1NC(=O)c1cc(S(=O)(=O)N2CCOCC2)cs1`, the Potency is reported as “inactive”.
With `COc1ccc(CCNC(=O)c2cc(=O)c3c(C)cc(C)cc3o2)cc1OC` the Potency was “inactive”.
In the case of `CC(=O)Nc1cccc(-c2nc3ccccc3s2)c1C`, the Potency is reported as 6.01 µM (active).
`NS(=O)(=O)c1cccc(NC(=O)COC(=O)/C=C/c2ccco2)c1` was tested, and the Potency was “inactive”.
With `O=C(NC1=NCCS1)c1ccc(Cl)s1` the Potency was 23.9 µM (active).
For `O=c1onc(-c2cccs2)n1Cc1ccccc1`, the Potency was “inactive”.
For `COc1cc(OC)cc(C(=O)Nc2ccc(S(=O)(=O)Nc3cc(C)on3)cc2)c1`, the Potency was “inactive”.
With `CCc1ccc(NS(=O)(=O)c2ccc3[nH]cc(C(=O)NCCc4cccc(C)c4)c(=O)c3c2)cc1` the Potency was “inactive”.
In the case of `CC(C)n1c(=O)[nH]c2cc(C(=O)Nc3ccccc3)ccc21`, the Potency is reported as “inactive”.
For `Cc1cc(C)n2nc(C(=O)OCC(=O)N(C)CC(=O)Nc3ccc(F)cc3)nc2n1`, the Potency was “inactive”.
In the case of `Cc1ccc(CNC(=O)c2cccc3c2C(=O)c2ccc(N4CCC(C)CC4)cc2S3(=O)=O)cc1`, the Potency is reported as “inactive”.
In the case of `CN(C)c1ccc(NC(=S)N(CCc2ccccc2)C2CC(=O)N(c3c(Cl)cccc3Cl)C2=O)cc1` (centres undefined), the Potency is reported as “inactive”.
`O=C(/C=C/c1ccc(Cl)cc1)N1CCN(c2ccccc2[N+](=O)[O-])CC1` was tested, and the Potency was “inactive”.
`Cc1ccc(C)c(Cn2c(=O)n(CCC(=O)NCc3ccc4c(c3)OCO4)c(=O)c3sccc32)c1` was tested, and the Potency was “inactive”.
In the case of `O=C(COc1ccccc1)OCc1cc(=O)n2nc(-c3cccs3)sc2n1`, the Potency is reported as “inactive”.
In the case of `Cc1cccc(-n2ncc3c(N4CCc5ccccc54)ncnc32)c1`, the Potency is reported as 0.536 µM (active).
For `COc1ccc(-c2csc(Nc3ccc(O)cc3)n2)cc1`, the Potency was 1.35 µM (active).
With `Cc1ccc(Cn2c(=O)n(Cc3nc(-c4ccccc4)no3)c(=O)c3cc4c(cc32)OCO4)cc1` the Potency was “inactive”.
`CCOC(=O)N1CCc2c(sc3c2c(=O)n(-c2ccc(CC)cc2)c(=O)n3C)C1` was tested, and the Potency was “inactive”.
